According to PubChem BioAssay:

What follows are compounds tested on Noggin (protein binding on small-molecule microarray) (assay: Noggin binders on small-molecule microarray, primary screen, biochemical, 635/667 nm fluorescence (AID 1095;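 note: score merges 667 nm feature fluorescence with signal to noise over triplicate slides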)). Conditions: 635 nm fluorescence, higher = more signal.

SMILES	composite z-score
CC(c1ccccc1)C(O)C1C=CC2C(=O)N(c3ccccc3)C(=O)C2N1Nc1ccc(C#N)cc1 (stereo not drawn)	0.562
O=C1c2ccccc2[C@@]2(Cc3ccccc3N(Cc3ccccc3)C2=O)[C@H](c2ccc(CO)cc2)N1Cc1ccccc1	-0.945
CC(C)CNC(=O)[C@@H]1c2ccccc2C(=O)N(CC23CC4CC(CC(C4)C2)C3)[C@H]1c1ccc(CO)cc1	0.264

What follows are compounds tested against Neurogenic locus notch homolog protein 3 (Homo sapiens) (UniProt Q9UM47) (assay: NOTCH3 binders on small-molecule microarray, primary screen, biochemical, 635/667 nm fluorescence (AID 1096)). Conditions: NOTCH3 binding, 635 nm fluorescence, higher = more signal.
Sequence of Neurogenic locus notch homolog protein 3 (Homo sapiens) (Q9UM47 whole entry, looked up): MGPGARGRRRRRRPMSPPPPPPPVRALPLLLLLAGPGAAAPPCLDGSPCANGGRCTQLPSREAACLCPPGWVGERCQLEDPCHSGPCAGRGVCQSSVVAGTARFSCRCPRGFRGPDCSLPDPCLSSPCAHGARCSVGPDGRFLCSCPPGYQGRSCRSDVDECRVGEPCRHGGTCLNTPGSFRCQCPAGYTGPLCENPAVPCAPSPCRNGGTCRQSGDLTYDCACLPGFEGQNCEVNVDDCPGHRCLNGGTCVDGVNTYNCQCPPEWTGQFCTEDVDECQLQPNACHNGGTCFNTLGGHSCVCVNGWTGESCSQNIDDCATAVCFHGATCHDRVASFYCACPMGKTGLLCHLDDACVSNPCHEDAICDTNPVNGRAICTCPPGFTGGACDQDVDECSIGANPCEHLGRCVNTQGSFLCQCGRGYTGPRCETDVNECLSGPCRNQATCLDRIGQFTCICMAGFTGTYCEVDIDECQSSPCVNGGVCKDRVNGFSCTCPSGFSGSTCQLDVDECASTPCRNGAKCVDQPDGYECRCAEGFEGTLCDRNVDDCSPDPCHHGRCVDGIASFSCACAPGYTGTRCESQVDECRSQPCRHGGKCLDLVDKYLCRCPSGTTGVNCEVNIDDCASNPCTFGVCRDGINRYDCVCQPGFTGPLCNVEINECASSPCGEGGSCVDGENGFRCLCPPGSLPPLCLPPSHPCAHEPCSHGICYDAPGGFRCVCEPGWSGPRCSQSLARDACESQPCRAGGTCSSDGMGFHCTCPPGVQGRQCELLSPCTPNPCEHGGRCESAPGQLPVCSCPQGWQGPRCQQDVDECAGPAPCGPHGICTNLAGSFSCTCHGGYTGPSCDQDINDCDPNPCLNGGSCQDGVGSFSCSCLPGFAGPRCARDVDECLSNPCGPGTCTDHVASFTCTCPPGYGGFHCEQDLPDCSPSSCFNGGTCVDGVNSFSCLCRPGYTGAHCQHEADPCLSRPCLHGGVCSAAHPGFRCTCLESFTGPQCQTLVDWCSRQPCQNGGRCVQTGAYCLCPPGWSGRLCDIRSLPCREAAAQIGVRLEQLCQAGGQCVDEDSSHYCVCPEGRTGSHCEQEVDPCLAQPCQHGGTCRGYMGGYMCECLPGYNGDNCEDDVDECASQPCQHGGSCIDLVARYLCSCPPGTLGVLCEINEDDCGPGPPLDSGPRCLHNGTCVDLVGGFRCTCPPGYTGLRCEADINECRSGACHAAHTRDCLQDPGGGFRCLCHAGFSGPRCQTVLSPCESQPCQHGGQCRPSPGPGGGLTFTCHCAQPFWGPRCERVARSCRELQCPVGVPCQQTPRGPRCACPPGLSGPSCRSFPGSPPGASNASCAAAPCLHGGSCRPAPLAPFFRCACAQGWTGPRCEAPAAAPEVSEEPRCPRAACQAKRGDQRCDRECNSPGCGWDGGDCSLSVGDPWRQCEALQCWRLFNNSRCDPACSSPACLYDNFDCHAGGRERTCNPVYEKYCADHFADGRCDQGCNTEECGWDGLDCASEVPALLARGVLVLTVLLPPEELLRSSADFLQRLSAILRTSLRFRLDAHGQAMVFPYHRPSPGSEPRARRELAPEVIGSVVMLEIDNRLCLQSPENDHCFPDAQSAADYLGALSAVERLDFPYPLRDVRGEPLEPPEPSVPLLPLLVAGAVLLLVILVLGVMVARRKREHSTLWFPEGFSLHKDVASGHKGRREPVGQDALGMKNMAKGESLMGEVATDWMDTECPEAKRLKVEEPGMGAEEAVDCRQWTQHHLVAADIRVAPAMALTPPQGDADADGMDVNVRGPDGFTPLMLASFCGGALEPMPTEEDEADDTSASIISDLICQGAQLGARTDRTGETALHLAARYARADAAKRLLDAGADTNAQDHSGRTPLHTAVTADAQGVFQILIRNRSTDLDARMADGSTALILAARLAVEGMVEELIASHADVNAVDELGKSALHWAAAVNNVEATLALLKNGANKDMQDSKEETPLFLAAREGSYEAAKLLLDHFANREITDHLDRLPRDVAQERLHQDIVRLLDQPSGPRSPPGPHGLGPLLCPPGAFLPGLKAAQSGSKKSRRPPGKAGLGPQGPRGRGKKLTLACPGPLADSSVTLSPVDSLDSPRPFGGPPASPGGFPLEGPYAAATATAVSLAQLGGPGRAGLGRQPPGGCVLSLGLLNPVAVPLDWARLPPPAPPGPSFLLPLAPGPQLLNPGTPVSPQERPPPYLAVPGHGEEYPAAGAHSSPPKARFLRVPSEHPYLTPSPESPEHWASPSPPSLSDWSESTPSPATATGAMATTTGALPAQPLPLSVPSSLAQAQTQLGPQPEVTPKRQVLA

SMILES	composite z-score
COCCOC(=O)N1C(=O)[C@@]2(c3cc(C#CCNC(N)=O)ccc31)[C@H](C(=O)NC[C@H](O)c1ccccc1)[C@H]1C(=O)O[C@H](c3ccccc3)[C@H](c3ccccc3)N1[C@@H]2c1ccc(OCCO)cc1	1.16
COC(=O)[C@@]1(Cc2ccc(F)cc2)[C@H]2c3cc(C(=O)N(C)C)n(CCn4cc([N+](=O)[O-])nc4C)c3C[C@H]2CN1C(=O)c1ccccc1	-0.455
CN(C)CCCCNC(=O)[C@H]1C[C@H]2C(=O)N[C@@H](Cc3ccccc3)C(=O)N2[C@H]1c1cccc(OCCO)c1	0.307
CCCCN1CC=CC23O[C@@H]4/C=C\CCC(C)OC(=O)C4[C@H]2C(=O)N(C(C)CO)[C@@H]3C1=O (stereo partly drawn)	-0.878
CCCCC(=C=CC[C@@H](O)c1cccc(OCCO)c1)CCO	0.098
CN1C=C(C(=O)OCCS(C)(=O)=O)C(C(=O)OCCS(C)(=O)=O)=CC(CCCO)=CC1c1ccc(CN2CCCC2)cc1 (stereo not drawn)	0.984
C#CCN(C/C=C/c1ccccc1)[C@H](CO[Si](C)(C)C(C)(C)C)c1ccccc1	-0.091
O=C1O[C@H](c2ccccc2)[C@H](c2ccccc2)N2[C@H]1[C@@H](C(=O)N1CCN(c3ncccn3)CC1)[C@]1(C(=O)Nc3ccccc31)[C@H]2c1ccc(O)cc1	0.305
[N-]=[N+]=NCc1ccccc1[C@@H]1OC(c2ccc(OCCCO)cc2)=N[C@]1(Cc1ccccc1)C(=O)NCc1ccccc1	0.672
C=CCOC(=O)[C@H]1[C@@H]2C(=O)O[C@@H](c3ccccc3)[C@@H](c3ccccc3)N2[C@@H](c2ccc(OCCOC(=O)[C@@H]3C[C@@H]4C(=O)N[C@@H](CC(C)C)C(=O)N4[C@@H]3c3ccc(O)cc3)cc2)[C@]12C(=O)Nc1ccc(I)cc12	0.752
CC(C)CNC(=O)[C@@]1(C)c2ccccc2C(=O)N(Cc2cc(F)cc(C(F)(F)F)c2)[C@H]1c1ccc(CO)cc1	0.616
NCCCC[C@@H]1NC(=O)[C@H]2C[C@@H](C(=O)O)[C@@H](c3cccc(OCCO)c3)N2C1=O	1.02
CC(C)C[C@@H]1NC(=O)[C@H]2C[C@@H](C(=O)NCCCCCNC(=O)CS)[C@@H](c3ccc(O)cc3)N2C1=O	0.634
CO[C@H]1O[C@H](CO)[C@@H](OC(=O)Nc2ccccc2)[C@@H]2OC(=O)[C@H](Cc3ccccc3)C/C=C/C[C@@H](Cc3ccccc3)C(=O)O[C@@H]12	0.702
CC(C)CNC(=O)[C@@H]1c2ccccc2C(=O)N(Cc2ccccc2Cl)[C@H]1c1ccc(CO)cc1	-1.08
CCc1cccc(NC(=O)O[C@H]2[C@H](OC(=O)Nc3ccc4c(c3)OCO4)[C@H](OC(=O)Nc3ccc4c(c3)OCO4)[C@@H](OC)O[C@@H]2CO)c1	1.08
CCN(CC)c1ccc(N2CC=CC34O[C@@H]5C=CCOC(=O)[C@@H]5[C@H]3C(=O)N(CCCO)[C@@H]4C2=O)cc1 (stereo partly drawn)	-0.453
C=C(CCCC)/C(=C/C[C@H](OC(C)=O)c1cccc(OCCO)c1)c1cc(C(=O)OC)ccc1OC	0.195

SMILES	composite z-score
C=C(COC)/C(=C/C[C@H](OC(=O)c1ccncc1)c1ccc(OCCO)cc1)c1cc(C(=O)OC)ccc1OC	1.1
NC(=O)NCC#Cc1ccc2c(c1)[C@]1(C(=O)N2)[C@H](C(=O)Nc2nc3ccccc3s2)[C@H]2C(=O)O[C@H](c3ccccc3)[C@H](c3ccccc3)N2[C@@H]1c1ccc(OCCO)cc1	0.353
C=CCNC(=O)[C@H]1[C@@H]2C(=O)O[C@@H](c3ccccc3)[C@@H](c3ccccc3)N2[C@@H](c2ccc(O)cc2)[C@]12C(=O)Nc1ccc(C#CC3=CCCCC3)cc12	0.758
C=CCC(OC(C)=O)[C@@H]1[C@@H](N(Cc2cccc3ccccc23)C(=O)c2ccc(-c3ccccc3)cc2)c2cc(OCCCO)ccc2N1C(=O)c1ccc2ccccc2n1 (stereo partly drawn)	0.296
O=C1c2ccccc2[C@](Cc2ccccc2I)(C(=O)O)[C@H](c2ccc(CO)cc2)N1Cc1ccccc1	-0.0277
CC(C)[C@@H](C(=O)O)n1cc(-c2ccccc2)nn1	0.938
C/C=C/CN(C(=O)C#Cc1ccccc1)[C@H](CO[Si](C)(C)C(C)(C)C)c1ccccc1	-1.35
COCCOC(=O)N1C(=O)[C@@]2(c3cc(C#CCCO)ccc31)[C@H](c1ccc(O)cc1)N1[C@H](c3ccccc3)[C@H](c3ccccc3)OC(=O)[C@H]1[C@@H]2C(=O)N1CCc2cc(OC)c(OC)cc2C1	1.06
Cc1ccc(S[C@]2(C(=O)NC3CC3)CC(=O)N(Cc3cc(C(F)(F)F)cc(C(F)(F)F)c3)[C@@H]2c2ccc(CO)cc2I)cc1	0.409
C[N+](C)(C)CCCC[C@@H]1NC(=O)[C@H]2C[C@@H](C(=O)NCCCCCNC(=O)CS)[C@@H](c3ccc(O)cc3)N2C1=O	0.58
CC[C@H](C)C(=O)O[C@H]1CC[C@]2(C)C3=C(CCC2C1(C)C)[C@]1(C)CC[C@H]([C@H](C)CCCC(C)C)[C@@]1(C)CC3 (stereo partly drawn)	0.854
COCCOC(=O)N1C(=O)[C@@]2(c3cc(C#CCC(C(=O)OC)C(=O)OC)ccc31)[C@H](C(=O)N1CCCCCCC1)[C@H]1C(=O)O[C@H](c3ccccc3)[C@H](c3ccccc3)N1[C@@H]2c1ccccc1OCCO	1.14
C=CCOC(=O)[C@H]1[C@@H]2C(=O)O[C@@H](c3ccccc3)[C@@H](c3ccccc3)N2[C@@H](c2ccc(OCCOC(=O)[C@H]3C[C@H]4C(=O)NCC(=O)N4[C@H]3c3ccc(O)cc3)cc2)[C@]12C(=O)Nc1ccc(I)cc12	0.672
CC#CCO[Si](C#CCCCCCC)(C(C)C)C(C)C	-1.16
CC(c1ccccc1)C(O)C1C=CC2C(=O)N(c3ccccc3)C(=O)C2N1Nc1ccc(C#N)cc1 (stereo not drawn)	1.04
O=C1c2ccccc2[C@@]2(Cc3ccccc3N(Cc3ccccc3)C2=O)[C@H](c2ccc(CO)cc2)N1Cc1ccccc1	-1.15
CC(C)CNC(=O)[C@@H]1c2ccccc2C(=O)N(CC23CC4CC(CC(C4)C2)C3)[C@H]1c1ccc(CO)cc1	0.953
